Among the data in PubChem BioAssay are z-score values, retold here.

Each structure is given as a SMILES string. Values without a mark were called inactive.

This assay is described as follows: growth of efflux-deficient E. coli DRC39 – strain DRC39, OD650, 24 h, E. coli filamentation inducers, primary screen (AID 1178).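 Note: growth measured as culture turbidity by optical density at 650 nm; test concentration not given here.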 The note with it: E. coli DRC39 acrAB, higher = more signal, called active from +8 up or from −8 down.
In the case of `COC(=O)[C@@]1(Cc2ccc(F)cc2)[C@H]2c3cc(C(=O)N(C)C)n(Cc4ccc(O)c(OC)c4)c3C[C@H]2CN1C(=O)c1ccccc1`, the z-score is 0.373.

For the compound `CO[C@H]1O[C@H](CO)[C@@H](OC(=O)Nc2cccc(F)c2)[C@H](OC(=O)Nc2ccccc2-c2ccccc2)[C@H]1OC(=O)Nc1ccccc1-c1ccccc1`, the z-score is -0.852. As to `C=C(CCCC)/C(=C/C[C@H](OC(C)=O)c1ccc(OCCO)cc1)c1cc(C(=O)OC)ccc1OC`, the z-score was 0.487. `COCCCNC(=O)[C@@]1(Sc2ccc(C)cc2)CC(=O)N(Cc2ccccc2Cl)[C@@H]1c1ccc(CO)cc1I`: the z-score is 0.0085. With `COc1cccc(/C=C(\C#N)C(=O)Nc2c(C)n(C)n(-c3ccccc3)c2=O)c1` the figure was 0.575; with `CS(=O)(=O)CCOC(=O)C1=CC(CCCO)=CC(C2CC2)N(Cc2cccc(OC(F)(F)F)c2)C=C1C(=O)OCCS(C)(=O)=O` (stereo not given), 0.9; with `COc1ccc(C#Cc2ccc3c(c2)[C@]2(C(=O)N3)[C@H](C(=O)Nc3nc4ccccc4s3)[C@H]3C(=O)O[C@H](c4ccccc4)[C@H](c4ccccc4)N3[C@@H]2c2ccccc2OCCO)cc1`, 0.82. The value for `C=C[C@@H](C)[C@@H](OC(=O)Nc1ccc(SC)cc1)c1ccc(OCCO)cc1` was -0.68. The value for `CC(=O)N1CC(C(O)C2C=CC3C(=O)NC(=O)C3N2Nc2ccc(Cl)cc2Cl)c2ccccc21` (stereo not given) was -0.306; that for `CC(C)C[C@@H]1NC(=O)[C@H]2C[C@@H](C(=O)NCCCCCN)[C@@H](c3cccc(OCCO)c3)N2C1=O` was 1.06; that for `C=C(/C(=C/C[C@@H](OC(C)=O)c1ccc(CO)o1)c1cc(C(=O)OC)ccc1OC)C(C)C` was 0.769. Take `O=C1OCC=C[C@H]2OC34C=CCN(c5ccc6ccccc6c5)C(=O)[C@H]3N(CCCCCO)C(=O)[C@@H]4[C@@H]12` (stereo not given in full): the z-score was -1.19. The value for `COC(=O)[C@@]1(Cc2ccccc2)[C@H]2c3cc(C(=O)N4CCCC4)n(CCSCCO)c3C[C@H]2CN1C(=O)c1ccccc1` was -1.01; that for `NC(=O)[C@@H]1[C@H]2C(=O)O[C@H](c3ccccc3)[C@H](c3ccccc3)N2[C@H](c2ccc(OCCO)cc2)[C@@]12C(=O)Nc1ccc(C#CCCO)cc12` was 0.544.

For the compound `[N-]=[N+]=Nc1ccccc1C[C@]1(C(=O)NCc2ccccc2)COC(c2ccc(OCCCO)cc2)=N1`, the z-score is 0.728.

As for `CN1C(=O)[C@@]2(Cc3ccccc3)N=C(c3ccc(OCCCO)cc3)O[C@H]2c2ccccc21`, the z-score is 0.432.

As to `CCOC(=O)C[C@H]1[C@H](OC(=O)c2ccccc2-c2ccccc2)[C@@H](NC(=O)c2ccc3ccccc3n2)c2cc(OCCCO)ccc2N1C(=O)c1ccccc1`, the z-score is -0.745. As to `Nc1cc(Br)ccc1C(=O)O`, the z-score was 0.37. For the compound `C=C(COC)C(=O)CC[C@@H](OC(=O)c1cccnc1)c1ccccc1OCCO`, the z-score is 0.325. Turning to `CCOC(=O)C1=C[C@@H](c2ccccc2)N(S(=O)(=O)c2ccc(C)cc2)[C@H]1c1ccccc1`, the z-score is -0.86. With `CC(C)c1ccc(NN2C(C(O)Cc3ccccc3)C=CC3C(=O)N(c4ccccc4)C(=O)C32)cc1` (stereo not given) the figure was -1.12; with `C=CCC(OC(C)=O)[C@@H]1[C@@H](N(Cc2ccc(-c3cccc(C(F)(F)F)c3)o2)C(=O)Cc2ccc(OC)cc2)c2cc(OCCCO)ccc2N1C(=O)Cc1ccc2ccccc2c1` (stereo not given in full), 0.532; with `COCCOC(=O)N1C(=O)[C@@]2(c3cc(C#CCNC(N)=O)ccc31)[C@H](c1ccc(O)cc1)N1[C@H](c3ccccc3)[C@H](c3ccccc3)OC(=O)[C@H]1[C@@H]2C(N)=O`, 0.507. `C=CC1c2cc(O)c(OC)cc2CCN1Cc1ccc([N+](=O)[O-])o1` (stereo not given): the z-score is 0.148. As for `CC(=O)n1cc(C(O)C2C=CC3C(=O)N(c4ccccc4)C(=O)C3N2Nc2ccc(C(C)C)cc2)c2ccccc21` (stereo not given), the z-score is -0.0648. With `CO[C@H]1O[C@H](CO)[C@@H](OC(=O)c2ccc(Br)cc2)[C@@H]2OC(=O)[C@H](Cc3ccccc3)C/C=C/C[C@@H](Cc3ccccc3)C(=O)O[C@@H]12`, the z-score was 1.74. Consider `CN(C)CCCC[C@@H]1NC(=O)[C@@H]2C[C@H](C(=O)O)[C@H](c3cccc(OCCO)c3)N2C1=O`, for which the z-score is -0.175. In the case of `CCCCCCCCCCC(O)C1C=CC2C(=O)N(c3ccccc3)C(=O)C2N1Nc1ccccc1F` (stereo not given), the z-score was -0.717. With `C=CCOC(=O)[C@H]1[C@@H]2C(=O)O[C@@H](c3ccccc3)[C@@H](c3ccccc3)N2[C@@H](c2ccc(OCCOC(=O)[C@H]3C[C@H]4C(=O)N[C@@H](CCCCNC(C)=O)C(=O)N4[C@H]3c3cccc(OCCO)c3)cc2)[C@]12C(=O)Nc1ccc(I)cc12` the figure was -0.817; with `Cc1ccc(F)cc1S(=O)(=O)N[C@@H]1CCN(Cc2cccc3[nH]ccc23)C1`, -0.429.

`CC(C)C(=C=CC[C@@H](O)c1cccc(OCCO)c1)C[C@@H](O)c1ccccn1`: the z-score was 0.267.

`[N-]=[N+]=NCc1ccccc1[C@H]1OC(c2ccc(OCCCO)cc2)=N[C@@]1(Cc1ccccc1)C(=O)NCCN1CCOCC1`: the z-score is 2.89. Take `C=CC[C@H](OC(=O)Nc1ccc(SC)cc1)c1ccc(OCCO)cc1`: the z-score was -0.0217. The value for `CN(C)C(=O)[C@@]1(Cc2ccccc2)COC(c2ccc(OCCCO)cc2)=N1` was 0.704; that for `NC(=O)[C@H]1[C@@H]2C(=O)O[C@@H](c3ccccc3)[C@@H](c3ccccc3)N2[C@@H](c2ccc(O)cc2)[C@]12C(=O)Nc1ccc(C#CC3=CCCCC3)cc12` was -0.466.
